From PubChem BioAssay (NCI)
The panel holds about 83,000 compounds, 20% with a hit somewhere; the sample as a whole holds those more often.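 96-well plates, one dose, 48 hours. Percent growth reported; active if below 10.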 A number with no mark means an inactive call. The source made the active and inactive calls.

What follows are molecules tested on SK-OV-3 ovarian (assay: NCI-60 one-dose screen, 48 h (100 = growth as untreated, 0 = no growth, -100 = all killed)). Conditions: 10 µM unless noted.

Structure (SMILES)	growth
O=[N+]([O-])c1ccc(-c2cc(-c3ccc(Nc4nc(Nc5ccc(Cl)cc5)nc(Nc5ccc(Cl)cc5)n4)cc3)no2)cc1	107%
O=C1/C(=C/c2ccc(F)cc2)C=C(c2ccccc2)N1CCc1ccccc1	29.1%
O=C(O)c1ccc2c(c1Cl)C(=O)c1ccccc1C2=O	102%
COc1cc(N=Nc2ccc(N)cc2)c(OC)cc1N=Nc1ccccc1.[Cl][Zn][Cl]	96.5%
O=[N+]([O-])c1ccc(OCCO)cc1	103%
CCN(CC)c1nc(SCC(=O)Nc2nc3ccc(C)cc3s2)nc(-c2ccccc2)c1C#N	93.7%
Cc1cc(NCCCCNc2ccnc3cc(Cl)ccc23)nc(Nc2ccc(C(=O)N3CCCC3)cc2)n1	106%
COc1ccc(-c2nc3c(c(=O)n2C(C)=O)C(c2ccc(Cl)cc2)c2sc4c(Cl)cccc4c2O3)cc1 (stereo not drawn)	-22.6% (active)
COc1ccc2[nH]c(O)c(/C=c3/cc4c(c(-c5ccc(F)c(OC)c5)n3)=Nc3ccccc3-4)c2c1	107%
N#CC1=C(/N=C/c2ccccc2)Oc2c(ccc3ccccc23)C1c1ccccc1 (stereo not drawn)	23.8%
CC(=O)C(C)Cc1cc2c(cc1C)C(C)(C)CCC2(C)C (stereo not drawn)	85.7%
Cc1ccc(Nc2nc(N)nc(CSCC(=O)NN)n2)cc1	101%
Cc1ccc(-c2c(-c3ccccc3)c(=O)oc3ccc(C)cc23)cc1	101%
N#C/C(=C\c1ccc2c(c1)OCO2)n1nnc2cc(F)c(F)cc21	83.6%
Cc1cccc(Cc2cnc(NC(=O)/C=C/c3ccco3)s2)c1	33%
N=C(N)c1ccc(-c2ccc(-c3cncc4ccccc34)s2)s1	64.4%
COc1ccc2occ(C3=C(c4c[nH]c5ccccc45)C(=O)N(O)C3=O)c2c1	88.7%
C=C(C)[C@@H]1CC[C@]2(C(=O)NC3CCCCC3)CC[C@]3(C)[C@H](CC[C@@H]4[C@@]5(C)CCCNC(C)(C)[C@@H]5CC[C@]43C)[C@@H]12	95.8%
O=C(/C=C/c1ccco1)c1ccc(Nc2nc(Nc3ccc(F)cc3)nc(Nc3ccc(Cl)cc3)n2)cc1	95.4%
COC(=O)[C@]12CC[C@@H](C)[C@H](C)[C@@H]1C1=CC[C@@H]3[C@@]4(C)C(C=O)=C[C@@](C)(COC(=O)c5ccco5)[C@@H]4C(=O)C[C@@]3(C)[C@]1(C)CC2	33.7%
COc1cccc(-c2nn(-c3ccccc3)cc2-c2ccnc(NCCNC(=O)Nc3ccc(Cl)c(Cl)c3)c2)c1	9.85% (active)
Cc1cc(N2CCCC2)nc(NCc2cc(Nc3ccnc4cc(Cl)ccc34)ccc2F)n1	26.8%
COc1cc(/C=C/C(=O)c2c(C)nc3ccccc3c2C)ccc1OCCCN1CCN(C(=O)c2ccco2)CC1	107%
